# Data taken from PubChem BioAssay (Tox21).
# Results filed as inconclusive are left out. Entries that show only a call come without a potency. The source made the active and inactive calls. Calls come from the whole dose curve; as a rule, active = well fitted cell-killing curve with a large enough effect in the repeat runs; inconclusive = weak or mixed curves, or effect the other way; inactive = flat fitted curve, though single readings scatter.
# What was measured:
# [1] = cAMP Responsive Elements (CRE) small molecule antagonists, cell-based qHTS assay: qHTS cell viability counter screen (AID 2060913); settings: CRE-bla HEK293T viability, CellTiter-Glo luminescence, 5 h; series mostly up to 92.4 µM; note: nearly all actives have a fitted effect of over 40% in size
# Outline: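 Steps: cells plated and held 18 hrs at 37 C/5% CO2; compounds and NKH477 (0.25 uM final) added; 3 hrs incubation; reporter substrate read; CellTiter-Glo added to measure cytotoxicity by luminescence.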
# [2] = cAMP Responsive Elements (CRE) small molecule agonists, cell-based qHTS assay: qHTS cell viability counter screen (AID 2060914); settings: CRE-bla HEK293T viability, CellTiter-Glo luminescence, 5 h; series mostly up to 92.4 µM;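 note: viability read after 3 h of compound exposure; nearly all actives have a fitted effect of over 50% in size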
# Outline: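 CRE-bla HEK 293T cells, plated 18 h at 37 °C, were exposed to compounds for 3 h at 37 °C/5% CO2. Viability was then measured in the same wells by CellTiter-Glo luminescence after 30 min at room temperature.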
# Potency is the fitted concentration of half-maximal effect.
SMILES,Potency [1],Potency [2]
COc1cc(NS(=O)(=O)c2ccc(N)cc2)ncn1,inactive,inactive
COC(=O)/C=C\C(=O)OC,inactive,inactive
CC(C)c1cccc(C(C)C)c1NC(=O)NS(=O)(=O)c1cc(C(C)(C)O)co1,inactive,inactive
COC(=O)CCSCCC(=O)OC,inactive,inactive
CC1(C)NC(=O)N(c2ccc([N+](=O)[O-])c(C(F)(F)F)c2)C1=O,inactive,inactive
CCc1ccc(Br)cc1,inactive,inactive
COc1cc(-c2nc(NC(=O)c3cc4cc(C)cc(C)c4n3CC(=O)O)sc2CCC2CCCCC2)c(OC)cc1Cl,25 µM (active),25 µM (active)
N#Cc1ccc(CC(=O)c2cccc(C(F)(F)F)c2)cc1,inactive,inactive
C(=C\c1ccccc1)/CN1CCN(C(c2ccccc2)c2ccccc2)CC1,inactive,inactive
O=C1CCCCCCCCCCC(=O)OCCO1,inactive,inactive
Cc1cccc(C(C)(C)C)c1O,inactive,inactive
C[C@@H]1C[C@H]2[C@@H]3CCC4=CC(=O)C=C[C@]4(C)[C@@]3(F)[C@@H](O)C[C@]2(C)[C@@]1(O)C(=O)COP(=O)(O)O,inactive,inactive
CCCC(=O)OCc1ccccc1,inactive,inactive
CN1C(=O)CC(c2ccccc2)C1=O (centres undefined),inactive,inactive
CCCCC(=O)OCC(=O)[C@H]1[C@H](C)C[C@H]2[C@@H]3C[C@H](F)C4=CC(=O)C=C[C@]4(C)[C@@]3(F)[C@@H](O)C[C@@]21C,inactive,inactive
CC(C)(C#N)Nc1nc(Cl)nc(NC2CC2)n1,inactive,inactive
CCCCCCCCCC[N+](C)(C)[O-],inactive,inactive
COC(=O)C(C)=O,inactive,inactive
CCN(CCN)c1cccc(C)c1,inactive,inactive
Nc1ccc(S(=O)(=O)Nc2cnc3ccccc3n2)cc1,inactive,inactive
C=CC(=O)OCCOCCOCC,inactive,inactive
Nc1ccc2cc(S(=O)(=O)O)ccc2c1,inactive,inactive
ClC(Cl)(Br)Br,inactive,inactive
O=C1c2c(O)cccc2Cc2cccc(O)c21,inactive,inactive

SMILES,Potency [1],Potency [2]
CCN(CC)CCNC(C(=O)OCCC(C)C)c1ccccc1 (centres undefined),inactive,inactive
CCN1CCc2nc(N)oc2CC1,inactive,inactive
CCc1occc(=O)c1O,inactive,inactive
CCOC(=O)CC(C)=O,inactive,inactive
O=C(O)c1cc(N=Nc2ccc([N+](=O)[O-])cc2)ccc1O,inactive,inactive
CCC(C)[O-].CCC(C)[O-].CCOC(=O)/C=C(/C)[O-].[Al+3],inactive,inactive
CCN(CC)CCNc1ccc(CNC=O)c2sc3ccc(OC)cc3c(=O)c12,inactive,inactive
O/N=C/C=N/O,inactive,inactive
CCOC(=O)[C@H](CCc1ccccc1)N[C@@H](C)C(=O)N1Cc2cc(OC)c(OC)cc2C[C@H]1C(=O)O,inactive,inactive
O=C(O)CCC(=O)c1ccc(-c2ccccc2)cc1,inactive,inactive
C[Si](O[Si](C)(C)C)O[Si](C)(C)C,inactive,inactive
CCOCCn1c(C2CCN(CCc3ccc(C(C)(C)C(=O)O)cc3)CC2)nc2ccccc21,inactive,inactive
CCCCCCCC(OC)OC,inactive,inactive
OCCc1ccncc1,inactive,inactive
O=C1c2ccccc2C(=O)C1c1nc2ccccc2c(Br)c1O,inactive,inactive
C=CC(=O)OCCN(CC)CC,inactive,inactive
CC1CCc2cc(F)cc3c(=O)c(C(=O)O)cn1c23 (centres undefined),inactive,inactive
CCC(C(=O)OCCN(CC)CC)c1ccccc1 (centres undefined),inactive,inactive
C=Cc1ccccn1,inactive,inactive
COc1c(Cl)ccc(Cl)c1C(=O)O,inactive,inactive
c1cc[c]([Bi]([c]2ccccc2)[c]2ccccc2)cc1,inactive,inactive
CC(CC(C#N)(c1ccccc1)C(C)C)N(C)C (centres undefined),inactive,inactive
C[N+]1(C)[C@@H]2CC(OC(=O)[C@H](CO)c3ccccc3)C[C@H]1[C@@H]1O[C@@H]12 (some centres undefined),inactive,inactive
O=C(CCC1CCN(Cc2ccccc2)CC1)c1ccc2c(c1)NCCCC2,inactive,inactive

SMILES,Potency [1],Potency [2]
Fc1ccc([C@@H]2CCNC[C@H]2COc2ccc3c(c2)OCO3)cc1,inactive,inactive
CC(Oc1cc(Cl)ccc1Cl)C(=O)O (centres undefined),inactive,inactive
O=c1[nH]c2ccc(Cl)cc2o1,inactive,inactive
O=C(O)/C=C(\CC(=O)O)C(=O)O,inactive,inactive
COc1cccc(N)c1,inactive,inactive
CCOCCO,inactive,inactive
CN(C)CCc1c[nH]c2ccc(C[C@H]3COC(=O)N3)cc12,inactive,inactive
CCC(C(=O)NC(N)=O)c1ccccc1 (centres undefined),inactive,inactive
CCCCOC(=O)CCS,inactive,inactive
Cc1cc(C)c(N)cc1C,inactive,inactive
COc1ccc(-n2nc(C(F)F)cc2-c2ccc(S(C)=O)cc2)cc1 (centres undefined),inactive,inactive
COc1cc2nc(N(C)CCCNC(=O)C3CCCO3)nc(N)c2cc1OC (centres undefined),inactive,inactive
CCC(Cc1ccccc1)(C(=O)c1ccc(N2CCOCC2)cc1)N(C)C (centres undefined),inactive,inactive
CC(=O)/C(C)=C/C1C(C)=CCCC1(C)C (centres undefined),inactive,inactive
O=c1cc[nH]cc1,inactive,inactive
Cc1cc(O)c(Cl)c(C)c1Cl,inactive,inactive
CCCCCCCCCCCCc1ccc(O)cc1,61.1 µM (active),61.1 µM (active)
Cc1cc(O)c2c(c1)C(=O)c1cc(O)cc(O)c1C2=O,inactive,inactive
Fc1ccc(C(c2ccc(F)cc2)N2CCN(C/C=C/c3ccccc3)CC2)cc1,inactive,inactive
O=[N+]([O-])c1ccc2ncccc2c1,inactive,inactive
CC(COCC(C)OC(=O)c1ccccc1)OC(=O)c1ccccc1 (centres undefined),inactive,inactive
O=C(O)CC(=O)C(=O)O,inactive,inactive
CCC(C)(C)C1CCC(OC)CC1 (centres undefined),inactive,inactive
N#Cc1ccccc1,inactive,inactive

SMILES,Potency [1],Potency [2]
CCCCOc1ccc(N)cc1,inactive,inactive
O=S(=O)(O)CO,inactive,inactive
NCCCCCCN,inactive,inactive
CC(C)(O)CCCC1=CCC(C=O)CC1 (centres undefined),inactive,inactive
CCOc1ccc(OCC)c(Cl)c1,inactive,inactive
COc1ccc(C(=O)N2CCN(CC(=O)N3CCOCC3)CC2)cc1,inactive,inactive
CC(C)C=O,inactive,inactive
CC(C)=CCC/C(C)=C/C=O,inactive,inactive
O=C(O)c1ccc(-n2nc(-c3ccccc3O)nc2-c2ccccc2O)cc1,inactive,inactive
O=C1O[C@H]([C@@H](O)CO)C(O)=C1O,inactive,inactive
Cc1ccc(N=Nc2c(O)c(C(=O)O)cc3ccccc23)c(S(=O)(=O)O)c1,inactive,inactive
Cc1cc([N+](=O)[O-])ccc1N,inactive,inactive
CC(C)(C)C(=O)OCOP(=O)(COCCn1cnc2c(N)ncnc21)OCOC(=O)C(C)(C)C,inactive,inactive
CCC(C)C1CCCCC1=O (centres undefined),inactive,inactive
CN(C(=O)CCCOc1ccc2[nH]c(=O)ccc2c1)C1CCCCC1,inactive,inactive
COc1ccc(C(=O)c2ccc(OC)cc2O)c(O)c1,inactive,inactive
Cc1cc(NS(=O)(=O)c2ccc(N)cc2)nc(C)n1,inactive,inactive
CCNC(=O)N1CCN(CCCC(c2ccc(F)cc2)c2ccc(F)cc2)CC1,inactive,inactive
CNCC(O)c1ccc(O)c(O)c1 (centres undefined),inactive,inactive
CN(C)c1ccc(O)c2c1C[C@H]1C[C@H]3[C@H](N(C)C)C(=O)C(C(N)=O)=C(O)[C@@]3(O)C(=O)C1=C2O,inactive,inactive
CN(C)CCC(c1ccccc1)c1ccccn1 (centres undefined),inactive,inactive
CC(=O)c1ccc2ccccc2c1,inactive,inactive
C/C=C/C(=O)OCC(C)C,inactive,inactive
O=C(O)[C@@H]1CSCN1,inactive,inactive

SMILES,Potency [1],Potency [2]
C=C[Si](OC(=C)C)(OC(=C)C)OC(=C)C,inactive,inactive
CCOc1ccc(NC(=O)CC(C)O)cc1 (centres undefined),inactive,inactive
CCCCOC(=O)C(=O)OCCCC,inactive,inactive
CCCCCCCCCCCCCCCCCCO,inactive,inactive
Cc1c(N)cccc1[N+](=O)[O-],inactive,inactive
COc1ccc(C(=O)c2ccc(C)cc2)c(O)c1,inactive,inactive
CCCCCCCCOCCCN,inactive,inactive
C[C@@H]1C[C@H]2[C@@H]3C[C@H](F)C4=CC(=O)C(Cl)=C[C@]4(C)[C@@]3(F)[C@@H](O)C[C@]2(C)[C@@]1(O)C(=O)CO,inactive,inactive
NNc1nc(-c2ccccc2)cs1,inactive,inactive
CCOC(=O)OCC/C(SC(=O)OCC)=C(\C)N(C=O)Cc1cnc(C)nc1N,inactive,inactive
O=[N+]([O-])c1ccc(Nc2ccc(Nc3ccccc3)c(S(=O)(=O)O)c2)c([N+](=O)[O-])c1,inactive,inactive
O=C1CCC(=O)N1,inactive,inactive
CNNCc1ccc(C(=O)NC(C)C)cc1,inactive,inactive
COC(=O)c1cc(S(N)(=O)=O)ccc1OC,inactive,inactive
CC(C)(O)CCc1ccccc1,inactive,inactive
COc1ccccc1N1CCN(CCCNc2cc(=O)n(C)c(=O)n2C)CC1,inactive,inactive
O=C(c1ccccc1)C1CCCCC1,inactive,inactive
Cc1cc(O)c2c(O)c3c(O)cccc3cc2c1,inactive,inactive
CCC(C)OC(C)CC (centres undefined),inactive,inactive
CCCC1CCCC(=O)O1 (centres undefined),inactive,inactive
OCCN(CCO)c1cccc(Cl)c1,inactive,inactive
